# Reference: PubChem BioAssay AID1508602 (The Scripps Research Institute Molecular Screening Center, 2020)
# About 6,800 (1%) of roughly 650,000 compounds were called active. The sample as a whole holds a higher share of actives than the screen did. A number with no mark means an inactive call. Rule as the data show it: active = activation above about 4.9%; inactive = the rest.
# Biological target: G-protein coupled receptor 151 (Homo sapiens) (UniProt Q8TDV0)
# Assay: activates the human receptor GPR151, primary screen, cell-based, PathHunter beta-arrestin, luminescence (AID 1508602);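 also: 0% = median of compound wells and 100% = cells with positive control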
# Settings: PathHunter beta-arrestin GPR151 cells, at 11.2 µM, active compounds read high
# Chain of G-protein coupled receptor 151 (Homo sapiens) (Q8TDV0 whole entry, looked up): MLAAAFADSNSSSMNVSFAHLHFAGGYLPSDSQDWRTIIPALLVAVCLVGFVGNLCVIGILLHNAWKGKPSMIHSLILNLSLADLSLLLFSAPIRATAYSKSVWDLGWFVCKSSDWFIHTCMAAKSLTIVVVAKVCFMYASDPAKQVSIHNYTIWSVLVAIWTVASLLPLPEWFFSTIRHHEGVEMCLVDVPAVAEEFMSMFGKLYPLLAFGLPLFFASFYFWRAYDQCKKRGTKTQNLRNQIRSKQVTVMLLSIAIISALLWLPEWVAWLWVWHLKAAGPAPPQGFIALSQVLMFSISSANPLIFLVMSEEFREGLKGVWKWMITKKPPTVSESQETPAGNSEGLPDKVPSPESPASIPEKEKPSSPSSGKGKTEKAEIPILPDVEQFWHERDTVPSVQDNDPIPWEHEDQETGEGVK
row,Structure (SMILES),activation
1,CCc1cccc(C)c1NC(=O)/C=C/C(=O)O,0.671%
2,COc1ccccc1N1CCN(CCNC(=O)c2ccc(F)cc2)CC1,-2.55%
3,COc1ccc(C(C)(C)C)cc1NC(=O)c1ccc2c(c1)NC(=O)C(C)S2 (centres undefined),-1.1%
4,O=C(CN1C(=O)CCC1=O)NC(c1ccccc1)c1ccccc1,-0.973%
5,Cc1ccc(S(=O)(=O)Oc2ccc(/C=C3\SC(N)=NC3=O)cc2)cc1,-0.455%
6,C=C(C)CSc1nc2sc3c(c2c(=O)n1-c1ccc(OC)cc1)CC(C)(C)OC3,5.02% (active)
7,CC(CO)(CO)NC(=S)NC(=O)c1ccccc1,-2.1%
8,CCOc1ccc(-n2c(C)cn3c4c(=O)n(CC(C)C)c(=O)n(C)c4nc23)cc1,0.368%
9,CCC(C(=O)N1CCCCC1)n1c(C)c2cnn(-c3ccccc3)c(=O)c2c1C (centres undefined),5.32% (active)
10,O=C(Cn1nnc(-c2ccccc2)n1)N/N=C/c1c(O)ccc2ccccc12,1.41%
11,C/C(=N/N1CCN(Cc2ccc(C)cc2C)CC1)c1ccc([N+](=O)[O-])cc1,9.21% (active)
12,C=CCn1c2ccccc2c2nnc(SCc3[nH]c(=O)[nH]c3C(=O)CCCCC(=O)OCC)nc21,9.28% (active)
13,CC(=O)C1=C(O)C(=O)N(CC#N)C1c1ccc(F)cc1 (centres undefined),-0.438%
14,CC(C)c1nc(CNC(=O)Cn2nnnc2CN2C[C@@H](C)O[C@@H](C)C2)cs1,0.432%
15,CC(C)C(=O)NC(C)c1nnc2n1CCN(Cc1ccc3cccnc3c1)CC2 (centres undefined),5.04% (active)
16,COc1ccccc1C1C(C(=O)Nc2ccc(F)cc2)=C(C)Nc2nc(CCCO)nn21 (centres undefined),-0.0995%
17,CCOC(=O)c1c(-c2ccc(C)cc2)csc1NC(=O)CNCCCO,0.601%
18,CC1CCCN(C(=O)NCc2noc3ccccc23)C1 (centres undefined),-1.14%
19,CN1CCN(C(=O)c2ccc(-c3nc(NCc4ccccc4)c4ncn(Cc5ccc(C(F)(F)F)cc5)c4n3)cc2)CC1,0.228%
20,COc1cc(CN2CCN(CC3CCCCC3)C(CCO)C2)ccc1O (centres undefined),-0.725%
21,COc1cc(Br)cc(/C=N/NC(=O)c2cc(-c3ccccc3)n[nH]2)c1O,3.1%
22,NC(=O)c1ccc(Nc2nccn3c(-c4cccc(F)c4)cnc23)cc1,-0.391%
23,Cn1c(=NC(=O)CN2C(=O)CCC2=O)sc2cc([N+](=O)[O-])ccc21,1.44%
24,CCN(CC)C(=O)C1CCCN(c2ncc(C)c(NCc3cccc(C(F)(F)F)c3)n2)C1 (centres undefined),5.92% (active)
25,COc1ccc(C(=O)CSc2nc3sc4c(c3c(=O)n2-c2ccc(Cl)cn2)CCCC4)c(F)c1,5.7% (active)
26,COC(=O)c1c(OCc2cccnc2)cc(=O)n2c1CCN(C(C)CSC)CC2 (centres undefined),0.107%
27,CCOC(=O)c1ccc2nc(NC(=O)CSc3nc4ccccc4[nH]3)sc2c1,7.06% (active)
28,Cc1c(C(=O)Nc2ccc(F)cc2Cl)sc2ncn(CC(=O)N3CCOCC3)c(=O)c12,-1.55%
29,CNC(=O)C(NC(=O)c1ccc([N+](=O)[O-])cc1)C12CC3CC(CC(C3)C1)C2 (centres undefined),0.352%
